# Compound activity from PubChem.
# This is a sample that favours compounds with a hit; in the whole collection about 3.7% have one here.
# Nrf2 block = Nrf2 qHTS screen for inhibitors; A549 ARE-Fluc reporter, luciferase luminescence, 18-24 h; Potency, µM (series often up to 46 µM), without a hit: at the highest dose activity change, negative = inhibition, hits mostly inhibitors; 2.1% of 360,000 active; note: % is set by controls: 0 for no effect and ±100 for the full control effect; nearly all actives have a fitted effect of over 60% in size
#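 Concentration-response testing used A549 ARE_Fluc cells at 5000 cells/well. Following an 18-24 h compound incubation, viability was read by fluorescence (Ex 405/Em 525) and luciferase output by luminescence.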
# Nrf2 ARE act = qHTS of Nrf2 Activators | AREc32 ARE-luciferase reporter (MCF7-derived line), luminescence, 24 h | Potency, µM (titrated, usually from 46.1 µM), inactives show at the highest dose activation, usual class: activators | 0.31% of 410,000 active; note: % of control where 0% means no effect; nearly all actives have a fitted effect of over 65% in size
#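 AREc32 cells carrying an ARE-driven firefly luciferase, 1000 cells/well in OPTI-MEM with 5% FBS, dosed after overnight attachment and incubated 24 hr at 37 deg C. Steady-Glo luminescence read after 30 min at RT.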
# A549 viability = Nrf2 qHTS screen for inhibitors: counterscreen for cytotoxicity. Potency, µM (top dose mostly 46 µM), without a hit: at the highest dose activity change, negative = cytotoxicity, usual class: inhibitors. A549 ARE-Fluc cells, CellTiter-Fluor viability, 18-24 h. 0.16% of 390,000 active. AID 504648, 2011; note: % is set by controls: 0 for no effect and ±100 for the full control effect
#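 Cytotoxicity counterscreen: CellTiter-Fluor fluorescence was measured in A549 ARE_Fluc cells after 18-24 h of compound exposure in a concentration series. The subsequent BugLite luminescent read reports ARE-luciferase activity.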
# ELG1 repair inh = qHTS screen for small molecules that inhibit ELG1-dependent DNA repair in human embryonic kidney (HEK293T) cells expressing luciferase-tagged ELG1. HEK293T ELG1-luciferase reporter, luminescence, 16 h; DNA damage induced by 5-fluorouridine. Potency, µM (series often up to 46.1 µM), for inactives: top-dose activity change, negative = inhibition, actives largely listed as inhibitors. 2.3% of 330,000 active; note: % is set by controls: 0 for no effect and ±100 for the full control effect; nearly all actives have a fitted effect of over 55% in size
#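 Reporter activity after DNA damage by 5-fluorouridine is monitored. Compound-treated cells incubate 16 hr at 37 °C, then ONE-Glo is added for 30 min before luminescence reading.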
# * hit, by the source's call; ? = inconclusive; . = no result given; [ ] = another dose, or the depositor's remark. Calls come from the whole dose curve; as a rule, active = well fitted curve in the direction sought with a large enough effect; inconclusive = small, poorly fitted or top-dose-only effect, or another doubt; inactive = no such curve, though single readings can be large; an effect the other way counts as inactive or inconclusive. Potency is the fitted concentration of half-maximal effect.
SMILES,Nrf2 block,Nrf2 ARE act,A549 viability,ELG1 repair inh
COC(=O)[C@@]1(Cc2ccc(OC)cc2)[C@@H]2C(=CC(=O)[C@H]2CC(=O)C(=O)N2CCCC2)CN1C(=O)c1ccccc1,-28.7%,-2.7%,-15.3%,14.6µM*
Cn1nc([N+](=O)[O-])nc1S(C)(=O)=O,23.1µM*,-2.2%,-7.9%,?
NS(=O)(=O)c1ccc(NC(=O)COC(=O)C2(c3ccccc3F)CCCC2)cc1,20.6µM*,0.4%,?,-20.7%
O=C(Nc1ccccc1)Nc1ncc([N+](=O)[O-])s1,?,-0.1%,23.1µM*,?
Cc1ccccc1Nc1nc(C#N)nc(NC2CCCC2)n1,9.2µM*,.,-18.4%,.
CCc1c(C#N)c(SCCC(=O)Nc2cccc(OC)c2)nc2c1C(=O)CC(C)(C)C2,?,2.5%,-7.0%,-15.2%
COc1ccc(S(=O)(=O)N(C)C[C@@H]2OCc3cn(nn3)CCCC(=O)N([C@H](C)CO)C[C@H]2C)cc1,.,-1.0%,.,.
COc1cccc(NC(=O)N2CCN(c3nc(-c4cccc(OC)c4)cs3)CC2)c1,?,0.1%,-17.3%,14.6µM*
CCCCOc1ccc(Br)cc1/C(C)=N/NC1=NCCN1,?,4.8%,11.6µM*,?
O=C(NC(NC(=S)Nc1c(Cl)cccc1Cl)C(Cl)(Cl)Cl)c1cccc([N+](=O)[O-])c1 (stereo not given),16.4µM*,5.1%,?,?
O=C(Nc1ccc(-c2csc(Nc3cccc(C(F)(F)F)c3)n2)cc1)c1cc([N+](=O)[O-])cc(C(F)(F)F)c1,?,1.1%,-6.1%,?
COc1ccccc1CNC(=O)c1nnn(CC(=O)Nc2c(C)cccc2C)c1N,?,-0.8%,10.9%,.
COc1ccccc1N(C)S(=O)(=O)c1ccc(C(=O)Nc2nc(C)cs2)cc1,?,7.1%,2.8%,13µM*
Cc1ccc(Cn2ccc(NC(=O)c3cc4nc(-c5ccco5)cc(C(F)(F)F)n4n3)n2)cc1,8.7%,6.3%,3.1%,0.6%
COc1ccc2cc(C(C)C(=O)Nc3cccc(S(=O)(=O)N(C)C)c3)ccc2c1 (stereo not given),16.4µM*,3.5%,-21.4%,?
Cc1cc(NC(=O)COC(=O)C2CC(=O)N(c3cccc(Cl)c3)C2)no1 (stereo not given),7.3%,0.1%,-8.4%,?
CCOCc1c(C(=O)NC2=Nc3ccccc3NC(CC)=C2C(=O)OCC)oc2ccccc12,?,0.4%,-15.2%,8.2µM*
Cc1ccc(C(=O)N/N=C\c2ccc(-c3ccc(Cl)c(Cl)c3)o2)cn1,18.4µM*,-2.6%,-17.1%,-15.6%
O=C(NCC1CCCO1)C1CC(=O)N(c2cccc(Cl)c2)C1 (stereo not given),5.6%,-0.1%,0.3%,?
O=C(COC(=O)CSc1ccccc1)NC1CCS(=O)(=O)C1 (stereo not given),.,5.6%,.,.
Cc1cccc(-n2ncc3c2CCCC3NC(=O)CCc2cccnc2)c1C (stereo not given),7.31µM*,-0.7%,-4.2%,?
O=S(=O)(NCCNc1nc(-c2ccco2)nc2ccccc12)c1ccccc1,12.5%,.,-3.0%,.
CCOC(=O)Nc1ccc(S(=O)(=O)N2CCC(c3nc4ccccc4[nH]3)CC2)cc1,.,0.4%,.,.
CSc1nsc(SC)c1C(=O)N1CCN(S(=O)(=O)c2ccc(C)cc2)C1C(C)C (stereo not given),.,1.7%,-3.9%,18.4µM*
COc1ccc(/C=C2\SC(c3ccc(C)cc3)=NC2=O)cc1OC,16.4µM*,0.1%,-2.5%,-17.8%
SMILES,Nrf2 block,Nrf2 ARE act,A549 viability,ELG1 repair inh
O=C(CSCc1cccc(Cl)c1)N/N=C/c1ccc(OCC(=O)N2CCCCC2)cc1,18.4µM*,2.7%,-2.4%,-20.8%
Cc1[nH]c2ccccc2c1N=Nc1c(C)n(C)n(-c2ccccc2)c1=O,-20.2%,8.6%,-17.5%,13µM*
CN1C(=O)c2cccc3c(S(=O)(=O)Nc4cccc(C(=O)O)c4)ccc1c23,?,0.1%,-8.6%,.
COc1ccc(C(CNC(=O)c2ccc(C)cc2)N2CCOCC2)cc1 (stereo not given),12.4%,2.8%,-3.9%,.
O=C(O)c1ccccc1Nc1ccccc1C(=O)O,0.6%,1.8%,4.9%,-1.5%
COc1ccc(NC(=O)CSc2nc3ccc(Nc4nc(N5CCOCC5)nc(N5CCOCC5)n4)cc3s2)cc1,?,-0.5%,-0.2%,2.31µM*
Cn1c(NC(=O)c2ccc(Br)o2)cc(=O)n(C)c1=O,.,11.2µM*,2.1%,2.3%
Cc1cc(C(=O)COC(=O)c2ccc3c(c2)OCO3)c(C)n1Cc1cccs1,?,-0.3%,-0.4%,?
Cc1cc(N2CCN(C(=O)Nc3ccc(F)cc3F)CC2)c2ccccc2n1,-25.0%,2.0%,-13.1%,-9.9%
Cc1ccc(C)c(Nc2nc3nonc3nc2N2CCOCC2)c1,12.4%,0.2%,1.0%,3.7%
O=C(CSc1ncnc2ccccc12)NCc1ccco1,-3.0%,7.9%,-1.5%,-2.1%
C[C@@H]1CN([C@@H](C)CO)C(=O)CCCn2nncc2CO[C@@H]1CN(C)S(=O)(=O)c1ccc(Oc2ccccc2)cc1,.,-0.8%,.,.
O=C(CNCc1ccccn1)Nc1ccc([N+](=O)[O-])cc1C(=O)Nc1ccccc1F,-1.3%,3.7%,0.6%,23.1µM*
O=[N+]([O-])c1ccc(Sc2cc[n+]([O-])c3ccccc23)c([N+](=O)[O-])c1,16.4µM*,?,?,?
Cc1cccc2cc(CN(Cc3cccs3)C(=S)NCC3CCCO3)c(=O)[nH]c12 (stereo not given),-19.1%,19.3%,-17.8%,16.4µM*
COc1cc(-c2cc(C(=O)Nc3ccc(C)c(S(=O)(=O)N4CCOCC4)c3)c3ccccc3n2)cc(OC)c1OC,-11.0%,7.5%,9.0%,2.06µM*
Cc1ccc2c(CC(=O)N(Cc3cccc(Cl)c3)C3CCS(=O)(=O)C3)coc2c1 (stereo not given),-17.6%,5.6%,-13.1%,.
O=C(Nc1cccc2cccnc12)c1ccccc1,?,.,0.1%,.
Cc1ccc(S(=O)(=O)CCC(O)c2ccc(Cl)cc2)cc1 (stereo not given),4.1%,-0.8%,2.0%,-15.8%
CCOC(=O)C(=CNc1cc(C)nn1C(C)(C)C)C(=O)OCC,-3.5%,2.6%,0.9%,?
COC(=O)c1cc(NC(=S)NC(=O)c2ccccc2)ccc1N1CCOCC1,-12.0%,-0.2%,-5.8%,?
Cc1ccc(Nc2nc(Nc3ccc(C)c(C)c3)nc(N3CCOCC3)n2)cc1C,-4.9%,10.2%,?,.
COc1ccc(OCC(=O)NNc2c3ccccc3nc3ccccc23)cc1,20.6µM*,-0.6%,?,?
CCC(C)Nc1nc(-c2cccc(OC)c2O)nc2ccccc12 (stereo not given),20.6µM*,-2.1%,?,17.8%
CCC(=O)N1CCC1(C)C(=O)Nc1ccc2c(c1)CCN2C(C)=O (stereo not given),.,-0.1%,.,.
O=C(NCc1ccc(Cl)cc1)c1cccc(NC(=O)c2ccccc2)c1,?,2.0%,-0.1%,18.4µM*
